Test systems include NCI-H23 lung; NCI-H226 lung; NCI-H322M lung; HOP-62 NSCLC; NCI-H460 lung; HOP-92 NSCLC; NCI-H522 lung; A549/ATCC NSCLC; 786-0 renal; COLO 205 colon; DU-145 prostate; K-562 leukemia; MALME-3M melanoma; MDA-MB-231 breast; RXF 393 renal; SF-268 CNS; SF-295 CNS; SF-539 CNS; UACC-257 melanoma; M14 melanoma.
Test in all cases: NCI-60 one-dose screen, 48 h (100 = growth as untreated, 0 = no growth, -100 = all killed)
Holding throughout (conditions): 10 µM unless noted

Molecules are shown by their SMILES. Compounds without any hit were thinned out: in the full panel of roughly 83,000, 20% have a hit.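 96-well plates, one dose, 48 hours. Percent growth reported; active if below 10.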 A number with no mark means an inactive call. Active and inactive are the calls of the source.

For the compound `CCOC(=O)c1ccc[nH]1`, the growth was 87.7% in the assay on NCI-H23 lung; 99.3% with NCI-H226 lung; 84.3% in the assay on NCI-H322M lung; 83.5% with HOP-62 NSCLC; 105% with NCI-H460 lung; 80.4% with HOP-92 NSCLC. The growth was 88.4% in the assay on NCI-H522 lung; 93% in the assay on A549/ATCC NSCLC; 93.1% in the assay on 786-0 renal; 134% with COLO 205 colon; 116% with DU-145 prostate; 88.5% in the assay on K-562 leukemia. Besides, the growth in the assay with MALME-3M melanoma was 87.7%; with MDA-MB-231 breast, 126%; with RXF 393 renal it was 94.1%; with SF-268 CNS, 100%; in the assay with SF-295 CNS, 114%; with SF-539 CNS, 91.9%. For the same compound, the results for the growth in the assay with UACC-257 melanoma and with M14 melanoma were 90.8% and 96.2%, respectively.
For `CCOC(=O)C1=C(CC(O)c2ccc(OC)cc2OC)NC(=O)NC1c1ccccc1` (stereo not given), the growth in the assay on NCI-H23 lung was 103%; in the assay with NCI-H226 lung, 100%; in the assay on NCI-H322M lung it was 104%; in the assay with HOP-62 NSCLC it was 97.8%; with NCI-H460 lung, 113%; with HOP-92 NSCLC, 82.5%. Besides, the growth was 98.5% with NCI-H522 lung; 107% in the assay on A549/ATCC NSCLC; 102% with 786-0 renal; 126% with COLO 205 colon; 110% with DU-145 prostate; 56.1% in the assay on K-562 leukemia. Moreover, the growth is 93.8% with MALME-3M melanoma; 99.4% in the assay with MDA-MB-231 breast; 120% in the assay on RXF 393 renal; 109% with SF-268 CNS; 109% in the assay on SF-295 CNS; 95.1% in the assay with SF-539 CNS. Besides, the growth in the assay on UACC-257 melanoma is 102%; with M14 melanoma, 109%.
For the compound `COc1cccc(-c2cn3nc(-c4cn(C)c5ccccc45)sc3n2)c1`, the growth with NCI-H23 lung is 90%; in the assay with NCI-H226 lung, 89.6%; with NCI-H322M lung it was 96.9%; in the assay on HOP-62 NSCLC it was 96.5%; with NCI-H460 lung, 101%; in the assay with HOP-92 NSCLC, 81.8%. The growth in the assay on NCI-H522 lung is 67.6%; in the assay with A549/ATCC NSCLC, 94.6%; in the assay with 786-0 renal it was 104%; with COLO 205 colon, 108%; in the assay with DU-145 prostate, 106%; in the assay on K-562 leukemia, 48%. Besides, the growth in the assay on MALME-3M melanoma is 84.1%; with MDA-MB-231 breast it was 85.6%; in the assay on RXF 393 renal, 104%; with SF-268 CNS it was 94.8%; with SF-295 CNS, 96.3%; in the assay with SF-539 CNS, 94%. Moreover, the growth was 97.5% in the assay with UACC-257 melanoma and 84.3% in the assay with M14 melanoma.
As for `Cc1ccc2c(/C=C/C(=O)c3cc(CN4CCOCC4)c(O)c4nc(C)ccc34)cc(CN3CCOCC3)c(O)c2n1`, the growth is -2.24% (active) in the assay on NCI-H23 lung; -13% (active) in the assay on NCI-H226 lung; 17% in the assay on NCI-H322M lung; -7.03% (active) in the assay with HOP-62 NSCLC; 7.83% (active) in the assay on NCI-H460 lung; 30.9% with HOP-92 NSCLC. In addition, the growth was -54.8% (active) with NCI-H522 lung; 11.3% in the assay on A549/ATCC NSCLC; -31.9% (active) with 786-0 renal; -25.8% (active) in the assay with COLO 205 colon; -55.9% (active) with DU-145 prostate; 1.93% (active) in the assay on K-562 leukemia. Further, the growth is 42.9% in the assay with MALME-3M melanoma; 11.5% in the assay on MDA-MB-231 breast; -74.5% (active) in the assay with RXF 393 renal; 13.2% with SF-268 CNS; 23% in the assay on SF-295 CNS; -29.4% (active) with SF-539 CNS. In addition, the growth was 7.95% (active) in the assay with UACC-257 melanoma and -20.1% (active) with M14 melanoma.
Turning to `COc1cc(/C=N/NC(=O)c2ccc(-n3cc(-c4ccccc4)nn3)cc2)cc(OC)c1OC`, the growth is 59.1% in the assay with NCI-H23 lung; 32.5% with NCI-H226 lung; 60.6% in the assay with NCI-H322M lung; 71.7% with HOP-62 NSCLC; 41.5% in the assay with NCI-H460 lung; 86.9% with HOP-92 NSCLC. In addition, the growth in the assay on NCI-H522 lung was 68.3%; in the assay with A549/ATCC NSCLC, 81.2%; with 786-0 renal, 93.8%; in the assay on COLO 205 colon, 56.7%; in the assay with DU-145 prostate, 56.9%; with K-562 leukemia it was 60.6%. The growth in the assay with MALME-3M melanoma is -1.82% (active); with MDA-MB-231 breast, 78.2%; in the assay on RXF 393 renal, 68.7%; in the assay with SF-268 CNS, 57.9%; in the assay on SF-295 CNS it was 88%; in the assay with SF-539 CNS, 53.2%. The figures for the growth in the assay with UACC-257 melanoma and with M14 melanoma were 53.9% and 26.6%, respectively.
For `O=C1c2cccnc2C(=O)c2c1c(C(=O)OCCc1ccccn1)c1ccccn21`, the growth in the assay on NCI-H23 lung was -55.8% (active); in the assay on NCI-H226 lung it was -50.1% (active); with NCI-H322M lung it was -53.3% (active); in the assay with HOP-62 NSCLC it was -79% (active); with NCI-H460 lung, -71% (active); in the assay on HOP-92 NSCLC it was 15.1%. Moreover, the growth in the assay with NCI-H522 lung is -50.4% (active); in the assay on A549/ATCC NSCLC, -65.9% (active); in the assay with 786-0 renal, -63.2% (active); with COLO 205 colon, -62.3% (active); in the assay on DU-145 prostate, -87.9% (active); with K-562 leukemia it was -2.55% (active). Besides, the growth was -57.5% (active) in the assay on MALME-3M melanoma; 5.98% (active) with MDA-MB-231 breast; -46.6% (active) in the assay with RXF 393 renal; -1.63% (active) with SF-268 CNS; -50.9% (active) in the assay with SF-295 CNS; -57.2% (active) in the assay with SF-539 CNS. For the same compound, the growth in the assay with UACC-257 melanoma is -53.2% (active); with M14 melanoma, -70.5% (active).
Consider `[N-]=[N+]=NCC1OC(n2cnc3c(NC(=O)Nc4ccccc4)ncnc32)C2OC(=O)CC12` (stereo not given), for which the growth was 106% in the assay on NCI-H23 lung; 106% with NCI-H226 lung; 99.8% in the assay with NCI-H322M lung; 98.1% in the assay on HOP-62 NSCLC; 112% in the assay on NCI-H460 lung; 86.9% with HOP-92 NSCLC. Further, the growth in the assay on NCI-H522 lung was 107%; in the assay on A549/ATCC NSCLC, 95.2%; with 786-0 renal, 105%; with COLO 205 colon, 105%; with DU-145 prostate it was 109%; with K-562 leukemia, 92.7%. Further, the growth in the assay with MALME-3M melanoma is 96.9%; in the assay with MDA-MB-231 breast, 123%; with RXF 393 renal it was -28.7% (active); with SF-268 CNS, 103%; in the assay on SF-295 CNS it was 100%; with SF-539 CNS it was 97.8%. Moreover, the growth in the assay on UACC-257 melanoma was 122%; in the assay on M14 melanoma, 108%.

(Values after PubChem BioAssay (NCI).)
